In PubChem BioAssay AID1159580 (chemical genetic matrix, 2015):
“And” between values parts separate entries of the source, which are not always exact repeats. Identical values can stand only once. About 2,000 (36%) of roughly 5,500 compounds were called active. Not shown: some 18% with an inconclusive outcome. Cut-off read from the data, not from the text of the source: active = normalized growth mostly below about 0.91 (no sharp cut-off); inconclusive = no clear call, values can overlap the other calls; inactive = mostly above about 0.92. The list shows a part of the results.

Experiment: chemical genetic growth profiling, strain panel (AID 1159580);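 note: tested at 20 µM; growth read once vehicle control cultures reached saturation at 30 °C; 1 = growth at the plate median or of vehicle wells; lower values mean less growth of the strain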
Conditions: S. cerevisiae deletion strains, growth OD

Measured: normalized growth

NC(N)=NCCCCN=C(N)N
inactive: locus YAL013W, strain DEP1, active compounds read low 0.997 | locus YAL021C, strain ccr4, active compounds read low 0.993 | locus YAL026C, strain drs2, active compounds read low 0.984 | locus YAL030W, strain snc1, active compounds read low 1 | locus YAL040C, strain CLN3, active compounds read low 1.01 | locus YBL061C, strain skt5, active compounds read low 1.01 | locus YBR009C, strain hhf1, active compounds read low 1.01 | locus YBR021W, strain FUR4, active compounds read low 1.04 | locus YBR023C, strain chs3, active compounds read low 1.01 | locus YBR171W, strain sec66, active compounds read low 0.986 | locus YBR229C, strain ROT2, active compounds read low 0.957 | locus YBR231C, strain swc5, active compounds read low 1 | locus YBR279W, strain paf1, active compounds read low 0.992 | locus YCL011C, strain gbp2, active compounds read low 1.01 | locus YCL016C, strain dcc1, active compounds read low 1.01 | locus YCL029C, strain bik1, active compounds read low 0.989 | locus YCL061C, strain MRC1, active compounds read low 1 | locus YCL069W, strain vba3, active compounds read low 0.984 | locus YCR088W, strain abp1, active compounds read low 1 | locus YDL005C, strain med2, active compounds read low 0.998 | locus YDL035C, strain GPR1, active compounds read low 0.985 | locus YDL040C, strain nat1, active compounds read low 1 | locus YDL074C, strain BRE1, active compounds read low 0.957 | locus YDL101C, strain DUN1, active compounds read low 0.953 | locus YDL134C, strain PPH21, active compounds read low 0.995 | locus YDL185W, strain tfp1, active compounds read low 0.968 | locus YDL192W, strain arf1, active compounds read low 0.992 | locus YDR001C, strain nth1, active compounds read low 1 | locus YDR069C, strain doa4, active compounds read low 0.999 | locus YDR101C, strain arx1, active compounds read low 1 | locus YDR137W, strain rgp1, active compounds read low 1.01 | locus YDR150W, strain NUM1, active compounds read low 0.983 | locus YDR159W, strain sac3, active compounds read low 1 | locus YDR162C, strain NBP2, active compounds read low 0.948 | locus YDR195W, strain ref2 0.984 | locus YDR297W, strain sur2, active compounds read low 0.999 | locus YDR318W, strain mcm21, active compounds read low 1.01 | locus YDR334W, strain swr1, active compounds read low 0.99 | locus YDR335W, strain msn5, active compounds read low 0.997 | locus YDR388W, active compounds read low 0.996 | locus YDR392W, strain spt3, active compounds read low 0.946 | locus YDR502C, strain sam2, active compounds read low 0.991 | locus YEL003W, strain gim4, active compounds read low 0.993 | locus YEL037C, strain rad23, active compounds read low 0.964 | locus YEL061C, strain CIN8 (second series), active compounds read low 0.991 | locus YEL061C, strain CIN8, active compounds read low 0.989 | locus YER002W, strain NOP16, active compounds read low 1 | locus YER015W, strain faa2, active compounds read low 0.997 | locus YER016W, strain bim1, active compounds read low 1 | locus YER110C, active compounds read low 0.99 | locus YER111C, strain swi4, active compounds read low 0.99 | locus YER155C, strain BEM2 (second series), active compounds read low 1.01 | locus YER155C, strain BEM2, active compounds read low 1 | locus YER167W, strain BCK2, active compounds read low 1.01 | locus YFR010W, strain ubp6, active compounds read low 0.98 | locus YGL078C, strain dbp3, active compounds read low 0.996 | locus YGL086W, strain mad1, active compounds read low 1.01 | locus YGL167C, strain pmr1, active compounds read low 1.01 | locus YGL173C, strain kem1, active compounds read low 0.995 | locus YGL227W, strain vid30, active compounds read low 1 | locus YGL240W, strain doc1, active compounds read low 1 | locus YGL248W, strain PDE1, active compounds read low 0.994 | locus YGL253W, strain hxk2, active compounds read low 1 | locus YGR078C, strain PAC10, active compounds read low 0.969 and 0.994 | locus YGR135W, strain pre9, active compounds read low 0.982 | locus YGR229C, strain SMI1, active compounds read low 0.999 | locus YGR252W, strain gcn5, active compounds read low 1.03 | locus YHR013C, strain ard1, active compounds read low 1 | locus YHR027C, strain rpn1, active compounds read low 1 | locus YHR030C, strain SLT2, active compounds read low 1 and 0.976 | locus YHR079C, strain IRE1 (second series), active compounds read low 1.01 | locus YHR079C, strain IRE1, active compounds read low 0.986 | locus YHR094C, strain hxt1, active compounds read low 1.01 | locus YHR129C, strain ARP1, active compounds read low 0.994 | locus YHR142W, strain chs7, active compounds read low 1 | locus YHR200W, strain rpn10, active compounds read low 1.01 | locus YIL066C, strain RNR3, active compounds read low 0.969 | locus YIL073C, strain SPO22, active compounds read low 1.03 | locus YIL125W, strain kgd1, active compounds read low 0.992 | locus YIR030C, strain dcg1, active compounds read low 0.993 | locus YJL092W, strain hpr5, active compounds read low 0.999 | locus YJL095W, strain BCK1 (second series), active compounds read low 1.01 | locus YJL095W, strain BCK1, active compounds read low 0.992 and 0.985 | locus YJL115W, strain asf1, active compounds read low 0.993 | locus YJL129C, strain trk1, active compounds read low 1.02 | locus YJL134W, strain LCB3, active compounds read low 0.989 | locus YJL154C, strain vps35, active compounds read low 0.992 | locus YJL164C, strain tpk1, active compounds read low 1.01 | locus YJL166W, strain qcr8, active compounds read low 1.01 | locus YJL168C, strain set2, active compounds read low 0.992 | locus YJL187C, strain SWE1 (second series), active compounds read low 0.969 | locus YJL187C, strain SWE1, active compounds read low 1.01 | locus YJR043C, strain POL32, active compounds read low 1.02 | locus YJR066W, strain TOR1, active compounds read low 0.99 | locus YJR075W, strain HOC1, active compounds read low 0.94
